Rows were chosen to be rich in hits. Some 10% of all compounds tested hit in one or more screens of this group.
JMJD2A Tudor inh: JMJD2A Tudor domain (human) inhibition; O75164; AlphaScreen JMJD2A-Tudor / H3K4me3 peptide binding; Potency, µM (highest dose often 114 µM), for inactives: at the top dose activity change, negative = inhibition, hits mostly inhibitors; 390,000 tested, 4.4% active; AID 504339; also: % is scaled to controls: 0 for no effect and ±100 for the full control effect; nearly all actives have a fitted effect of over 50% in size
BAZ2B block: BAZ2B (human) inhibition; Q9UIF8; AlphaScreen BAZ2B-H3K14Ac peptide displacement; Potency, µM (highest dose often 114 µM), inactives show top-dose activity change, negative = inhibition, usual class: inhibitors; 360,000 tested, 4.4% active; AID 504333; also: % is scaled to controls: 0 for no effect and ±100 for the full control effect; nearly all actives have a fitted effect of over 60% in size
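Compounds, titrated to a top concentration of 110 uM, were incubated 30 min at room temperature with preformed BAZ2B/acetyl-K14 H3 peptide complex (50 nM each). Proximity signal was measured by AlphaScreen after 20 min with beads.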
GLS inh: inhibitors of human glutaminase (GLS) | O94925 | GLS enzymatic activity, qHTS titration | Potency, µM (doses to about 45.5 µM), inactives show top-dose activity change, negative = inhibition, usual class: inhibitors | 410,000 tested, 0.21% active | AID 624170; also: % is scaled to controls: 0 for no effect and ±100 for the full control effect
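Compounds were pin-transferred onto hKGA, after which L-glutamine (1 mM solution) and a detection mix of glutamate oxidase, HRP and Amplex Red were added. Initial and 30 min RT fluorescence reads were collected.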
HP1b chromo inh: blocks HP1-beta chromodomain binding to methylated histone tails. P83916. 390,000 tested, 0.56% active. AID 540317. Potency, µM (top dose mostly 114 µM), inactives show at the top dose activity change, negative = inhibition, most hits filed as inhibitors. AlphaScreen HP1-beta / biotin-H3K9me3 peptide binding; also: nearly all actives have a fitted effect of over 70% in size
Target sequence (P83916 whole entry, looked up): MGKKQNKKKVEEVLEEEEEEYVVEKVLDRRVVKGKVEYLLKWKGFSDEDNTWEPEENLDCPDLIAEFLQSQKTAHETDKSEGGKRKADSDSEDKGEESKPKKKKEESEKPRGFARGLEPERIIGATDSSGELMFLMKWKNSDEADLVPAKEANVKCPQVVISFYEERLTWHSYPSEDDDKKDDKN
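HP1-beta protein (50 nM final) preincubated 30 min at room temperature with biotinylated H3(1-18)K9me3 peptide (50 nM) in PBS pH 7.4, 0.01% Tween-20, then compound added for 30 min. AlphaScreen streptavidin donor/nickel chelate acceptor beads (10 ug/mL final), 30 min dark, luminescence read.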
G9a inh: G9a (human) methyltransferase inhibition. Q96KQ7. G9a H3K9 monomethylation, AlphaScreen, 2 h. Potency, µM (doses to about 102 µM), for the others: top-dose activity, negative = inhibition, most hits filed as inhibitors. 350,000 tested, 8.8% active; also: % is scaled to controls: 0 for no effect and ±100 for the full control effect; nearly all actives have a fitted effect of over 75% in size
Target sequence (Q96KQ7 913-1193 limits assumed): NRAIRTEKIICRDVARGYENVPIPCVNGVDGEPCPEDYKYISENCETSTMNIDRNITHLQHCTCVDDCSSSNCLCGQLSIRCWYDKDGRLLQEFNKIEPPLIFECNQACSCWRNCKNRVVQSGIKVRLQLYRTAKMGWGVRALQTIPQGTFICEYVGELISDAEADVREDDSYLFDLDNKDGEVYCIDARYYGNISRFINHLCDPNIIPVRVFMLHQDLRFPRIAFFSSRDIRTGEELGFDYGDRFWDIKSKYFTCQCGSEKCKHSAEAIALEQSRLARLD
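Quantitative HTS format: methyltransferase activity on a biotin-tagged H3K9 peptide is measured by AlphaScreen, using a rabbit anti-monomethyl-H3K9 antibody with streptavidin donor and anti-IgG acceptor beads. Final levels are 20 nM enzyme, 500 nM peptide, 20 uM SAM; 2 h RT.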
* hit, by the source's call; u = inconclusive; x = not tested or not shown; ! = a repeat was not active; [ ] = remark or other dose. Calls follow the shape of the dose curve; as a rule, active = well fitted curve in the direction sought with a large enough effect; inconclusive = small, poorly fitted or top-dose-only effect, or another doubt; inactive = no such curve, though single readings can be large; an effect the other way counts as inactive or inconclusive. Potency is read from the fitted curve at half-maximal effect.

SMILES	JMJD2A Tudor inh	BAZ2B block	GLS inh	HP1b chromo inh	G9a inh
CCC1CN(C(=O)N2CCC(C(=O)NCCc3ccccc3Cl)CC2)c2cc(C)ccc2O1 (stereo unspecified)	-18%	-25%	1%	52%	-21%[59 µM]
O=C(c1ccccc1)c1ccccc1C(=O)c1ccccc1	3%	9%	6%	24%	14%[0.501 µM]
COc1ccc(N=C2C(=Nc3ccc(OC)cc3)N(c3ccc(N(C)C)cc3)C(=S)N2c2ccc(OC)cc2)cc1	2.2µM*	1.6µM*	4%	u	8.9µM*
S=C(NCc1ccc2c(c1)OCO2)NC1CC1	-16%[57.1 µM]	-17%	-8%	34%	-24%
CCCn1c(C)nc2cc(Cl)c(N3CCN(c4nc(-c5ccc(C)cc5)cs4)CC3)cc21	-31%	-4%	1%	-4%	x
CCOCC(=O)Nc1nc(-c2ccccc2)c(CC)s1	30%	-9%	0%	19%	35µM*
Oc1ccccc1/C=N/Nc1cc(N2CCCC2)nc(N2CCCC2)n1	28µM*	25µM*	-5%	u	u
Cn1c(=O)c2c(nc(SCc3cccnc3)n2Cc2ccccc2)n(C)c1=O	35µM*	-8%	13%	22%	u
O=C(COC(=O)c1ccc(Cl)c(S(=O)(=O)NCc2ccccc2)c1)NC1CC1	-23%	-3%	9%	16%	5%[59 µM]
CC(=O)c1cccc(NS(=O)(=O)c2ccc3[nH]c4c(c3c2)CCCCC4)c1	u	-37%[57.1 µM]	-7%	-21%	16µM*
CCOc1ccc(OC(=O)c2cn(-c3ccc(C)cc3)c(=O)c3ccccc23)cc1	50µM*	1%	9%	25%[57 µM]	7%[59 µM]
CC(=O)Nc1ccc(NC(=S)NC(=O)C2CCCC2)cc1	-18%	-21%	12%	34%	35%
CC1CN(C2CCCCC2)C(=O)NC1=O (stereo unspecified)	-1%	x	-12%	26%	x
COc1ccccc1Nc1nc(-c2sc(NC(=O)CC(C)C)nc2C)cs1	u	-16%	11%	-17%	u
C[C@H](CO)N1C[C@H](C)[C@@H](CN(C)S(=O)(=O)c2ccccc2)Oc2c(NC(=O)Nc3ccc4c(c3)OCO4)cccc2C1=O	u	x	6%	70%	x
COC(=O)/C(=C\c1c(OC)cc(OC)cc1OC)C(=O)c1ccc2c(c1)OCO2	u	x	9%	24%	x
Cc1ccccc1CN1CCC(n2nccc2NC(=O)CCCc2ccccc2)CC1	-11%	-6%	-3%	37%	0%[0.0925 µM]
O=C(O)CCCN=CC1=C(O)CNC1=O	22µM*	-18%	3%	-16%	u
COCCn1c(=O)c(-c2ccccc2)nc2cnc(Nc3cccc(OC)c3)nc21	x	x	x	x	-4%[0.501 µM]
Cc1ccc(C)c(S(=O)(=O)/N=C2\C=C(NS(=O)(=O)c3ccccc3)C(=O)c3ccccc32)c1	22µM*	10µM*	17%	u	14µM*
Cc1ncoc1C(=O)N1CCc2c([nH]c3ccccc23)C1C1CCCCC1 (stereo unspecified)	u	25µM*	0%	-2%	x
O=C(COC(=O)C1CC1)Nc1ncc(Cl)cc1Cl	u	u	-12%	-15%	u
CCOC(=O)c1c(C)[nH]c(C)c1C(=O)COc1ncnc2ccccc12	16µM*	x	0%	-22%	u
NC(=O)c1ccc(SCC(=O)OCC(=O)N2CCN(C(=O)c3ccco3)CC2)c([N+](=O)[O-])c1	-18%	-9%	-23%	6%	56µM*
COC(=O)N/N=C/c1cc(C)n(-c2ccc(Br)cc2)c1C	-25%	45µM*	-7%	u	x
SMILES	JMJD2A Tudor inh	BAZ2B block	GLS inh	HP1b chromo inh	G9a inh
COc1ccc(/C=C2\SC(N3CCc4ccccc4C3)=NC2=O)cc1OC	u	-37%	18%	u	13µM*
O=C(O)/C=C/c1ccc([N+](=O)[O-])o1	35µM*	56µM*	11µM*	50µM*	22µM*
COc1cccc(NC(=O)C(NCC2CCCCC2)c2ccccc2)c1 (stereo unspecified)	1µM*	u	1%	u	3.2µM*
COc1cc2cc(CCCOC(=O)CCCC(=O)O)oc(=O)c2cc1OC	-15%	7%	7%	47%	1%[0.501 µM]
CC(C)N(Cc1cnn(C)c1)C(=O)c1ccc(OC2CCN(Cc3ccccn3)CC2)cc1	-36%	89µM*	3%	28%	45µM*
CN(C(=O)CN1C(=O)/C(=C/c2ccccc2F)SC1=S)C1CCS(=O)(=O)C1 (stereo unspecified)	-3%	45µM*	-6%	52%	14%
CCN(CC)C(C)CN1c2ccccc2Sc2ccccc21 (stereo unspecified)	x	x	x	x	5µM*!
COc1ccc(OC)c(NC2=C(Cl)C(=O)N(Cc3ccccc3)C2=O)c1	14µM*	22µM*	-15%	u	-115%[59 µM]
O=[N+]([O-])c1ccc(N2CCCCC2)cc1SCCO	-21%	-12%	0%	34%	u
CCC1CCC(C(=O)NC(C(=O)NCCN2CCOCC2)C(C)C)CC1 (stereo unspecified)	-16%	-1%	-3%	-16%	3%
CCC1=C[C@@H]2CN(C1)Cc1c([nH]c3ccccc13)[C@@](C(=O)OC)(c1cc3c(cc1OC)N(C)[C@@H]1[C@@](O)(C(=O)OC)[C@H](OC(C)=O)[C@]4(CC)C=CCN5CC[C@]31[C@@H]54)C2	x	x	22%	x	u
CN1CCN(c2ccnc(-c3ccoc3)n2)CC1	x	x	x	x	-19%[0.501 µM]
C=CCOC(=O)C1=C(C)OC(N)=C(C#N)C1c1ccccc1F (stereo unspecified)	-12%	-2%	15%	42%	-1%
Cc1cccc(N(C)C(=O)CN(C)S(=O)(=O)c2ccc3[nH]c4c(c3c2)CCCC4)c1	u	u	8%	u	11µM*
CCN(CC(=O)Nc1ccc(NC(C)=O)cc1)C(=O)c1ccccc1SCc1c(C)noc1C	-32%	56µM*	3%	2%	40µM*
O=C(COc1ccc(Cl)cc1Cl)N1CCCC1	-12%	-6%	3%	22%	u
Cc1ccc(S(=O)(=O)NC(=O)c2cc(C)n(-c3ccc(N(C)C)cc3)c2C)cc1	-32%	-35%	26%	-2%	45µM*
Cc1nc2cccnc2n1-c1cccc(C(=O)N2CCN(c3cccc(Cl)c3)CC2)c1	-6%	-17%	7%	47%	9%[59 µM]
Cc1cc(C(=O)CSc2nnnn2C)c(C)n1CCc1ccc(F)cc1	-11%	5%	-11%	26%	21%
O=C(Nc1ccccn1)C(=O)Nc1ccccn1	-7%	-7%	2%	30%	6%
Cn1c(=S)[nH]c(=O)c2ncc(=O)[nH]c21	28µM*	-21%	-14%	28%	u
O=C(CSc1nc2ccccc2s1)Nc1cc(C(=O)O)cc(C(=O)O)c1	-20%	5%	-3%	37%	25µM*
CCC(CC)N1CCN(S(=O)(=O)c2ccc(OC)cc2)CC1	1.6µM*	50µM*	1%	u	3.5µM*
COc1ccc(N2C(=O)CC(N(CCc3ccc(S(N)(=O)=O)cc3)C(=S)Nc3ccccc3)C2=O)cc1 (stereo unspecified)	-18%[11.4 µM]	-37%	-12%	13%	u
